Mdm2 MdmX PPI = inhibitors of human Mdm2/MdmX interaction. O15151+Q00987. SaOS-2 split-luciferase Mdm2/MdmX complementation, luminescence. inhibition, % at 8 µM. 330,000 compounds, 3% hits;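 active = inhibition of at least 50% at 8 µM in the primary screen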
Gli-Sufu antag = antagonists of Gli-Sufu signaling; 340,000 compounds, 0.74% hits; Sufu-KO-LIGHT fibroblasts, Gli luciferase reporter luminescence; inhibition, % at 5 µM;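 active = inhibition above about 55%, limit read from the data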;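 note: 0% = DMSO-treated cells and 100% = wells with medium but no cells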
Beta apoptosis = beta cell apoptosis inhibition; INS-1E cytokine-induced death, ATP luminescence, 48 h; percent of positive-control rescue, neutral wells zero; protection from apoptosis, % (test concentration not listed); 300,000 compounds, 0.8% hits; AID 435005;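 active = Every replicate reaches about 75%, or at least half do and their mean reaches it too, limit read from the data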;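 note: 0% = cytokine-treated negative control wells and 100% = positive control rescue; higher means more ATP so stronger rescue from cytokine killing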
Jurkat NFkB inh = inhibitors of the PMA/ionomycin-induced NF-kB reporter in Jurkat cells; PMA/ionomycin-induced NF-kB luciferase reporter, luminescence; inhibition, % at 4 µM; 330,000 compounds, 0.53% hits; AID 435003; in the data active = inhibition above about 50%
697 NFkB inh = lowers PMA/ionomycin-induced NF-kB signal in 697 B cells; 697 B-cell NF-kB luciferase reporter, 16 h; inhibition, % at 4 µM; 330,000 compounds, 0.33% hits; in the data active = inhibition above about 35%
Mdm2-MdmX conf = human Mdm2/MdmX binding inhibition, confirmed; 10,000 compounds, 55% hits; AID 489028; shares compounds with Mdm2 MdmX PPI; inhibition, % at 8 µM; luminescent assay; in the data active = inhibition above about 40%
Full FLuc ctr = counter-screen for Mdm2/MdmX inhibitors: full-length luciferase | 6,200 compounds, 77% hits | shares compounds with Mdm2 MdmX PPI | SaOS-2 full-length luciferase counterscreen, luminescence | inhibition, % at 8 µM;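 active = mean inhibition at 8 µM reaching about 37%, which flags the compound as non-specific, limit read from the data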;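 note: p53-null SaOS-2 cells with luciferase driven by a doxycycline-inducible promoter; compound on cells about two nights before reading with doxycycline added after day one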
The depositor's hits bear a star; nt = no result shown. An excerpt weighted towards active compounds, which were near 4% of everything screened.

SMILES | Mdm2 MdmX PPI | Gli-Sufu antag | Beta apoptosis | Jurkat NFkB inh | 697 NFkB inh | Mdm2-MdmX conf | others
CN(c1ccc(OCC(=O)N2CCN(c3ccc(F)cc3)CC2)cc1)S(=O)(=O)c1cccs1 | 48 | 23 | 14 | 14 | -10 | nt
CC(=O)Nc1ccc(NS(=O)(=O)c2cc(-c3cnc(C4CC4)o3)ccc2C)cc1 | 3 | 6 | 9 | -3 | -15 | nt
CCN(CC)CCn1c2ccccc2c2nc3ccc([N+](=O)[O-])cc3cc21 | 78* | -68 | 35 | -7 | -100 | 77* | Full FLuc ctr=57*
CN1CCCC(CC2c3ccccc3Sc3ccccc32)C1 (centres undefined) | 59* | 44 | nt | -4 | -6 | 39 | Full FLuc ctr=65*
COc1cc(C(=O)OCc2cc(=O)c(O)co2)ccc1OC(F)F | -2 | -16 | 11 | -7 | 6 | nt
CCCN1CCC(NCc2cn(C)nc2-c2ccc(Oc3ccccc3)cc2)CC1 | 65* | 11 | 4 | -4 | -10 | 65* | Full FLuc ctr=56*
O=C(CSc1ccc2ccccc2n1)N/N=C/c1ccc(O)cc1 | -18 | -2 | -1 | -9 | -8 | nt
Cc1cc(C)n(-c2ccc(NC(=O)C3CCCCN3Cc3cccc4c3OCO4)cc2)n1 (centres undefined) | 52* | 17 | nt | 31 | -11 | 64* | Full FLuc ctr=75*
COc1ccc(-n2nc(C(=O)NCC(=O)NCCC3=CCCCC3)c3ccccc3c2=O)cc1OC | 19 | -7 | 3 | 14 | 11 | nt
NC(=O)c1ncn([C@@H]2O[C@H](CNCc3cc(Cl)ccc3OCc3ccc(Cl)cc3)[C@@H](O)[C@H]2O)n1 | nt | -6 | nt | nt | nt | nt
COc1ccc(C2=Nn3c(nnc3-c3ccccc3OC)SC2)cc1OC | nt | 47 | 22 | nt | nt | nt
Cc1nc2ccccc2c(=O)n1/N=C/c1cc(Br)ccc1O | 7 | -30 | 38 | -8 | -9 | nt
O=C(O)Cn1ncc2ccccc2c1=O | 0 | -3 | -1 | -11 | -2 | nt
CC(C)CC1COC(=O)N1 (centres undefined) | 13 | -13 | 0 | 11 | 2 | nt
COc1ccc(-c2cc(=O)oc3cc(O)ccc23)cc1 | 63* | -1 | -11 | -10 | 5 | 46* | Full FLuc ctr=40*
CCCC(c1nnnn1C(C)(C)CC)N1CCN(C(=O)c2ccco2)CC1 (centres undefined) | 20 | -1 | -6 | 3 | 12 | nt
C#CCOCCOCCOCCNc1nc(N2CCN(C(=O)Cn3cc(CCCN=C(N)N)nn3)CC2)nc(N2CCN(C(=O)[C@H]([C@@H](C)CC)n3cc(CCCCN)nn3)CC2)n1 | -9 | 2 | 0 | -6 | 6 | nt
COc1ccc(N=c2oc3ccc(OC)cc3cc2-c2nc3ccccc3[nH]2)cc1 | 93* | 5 | 44 | -57 | -83 | -145
COc1ccc(-c2cc(-c3cccs3)nc(OC)c2C#N)cc1OC | 25 | 15 | -3 | 26 | 1 | nt
COc1cccc(-c2c(-c3cc(OC)cc(OC)c3)n(C)c3ccc(-c4cnc(N5CCOCC5)nc4)cc23)c1 | 71* | 8 | -3 | 12 | -27 | -6
Cc1ccc(C)c(NC(=S)N=Nc2c(O)n(C)c3ccc(S(=O)(=O)N4CCOCC4)cc23)c1 | 67* | 48 | 48 | 14 | 2 | 45* | Full FLuc ctr=59*
O=C(c1ccccc1)C(CCC(CN1CCOCC1)C(=O)c1ccccc1)CN1CCOCC1 (centres undefined) | 95* | 0 | 95* | 24 | 3 | 65* | Full FLuc ctr=51*
COc1ccc(C(=O)C(CCCCC(CN(C)C)C(=O)c2ccc(OC)cc2)CN(C)C)cc1 (centres undefined) | 86* | 13 | 1 | 20 | 9 | 59* | Full FLuc ctr=31
COCCCn1c(=O)c2ccccc2n(Cc2ccc(C)cc2)c1=O | -50 | 0 | nt | -9 | -27 | nt
Oc1c(N=NC(=S)Nc2ccccc2F)c2ccccc2n1Cc1ccc(Cl)cc1 | 54* | 7 | 38 | 5 | -13 | 46* | Full FLuc ctr=68*
CCOc1cccc(-c2nn(-c3ccccc3)cc2/C=C(/C#N)C(=O)NCCCn2ccnc2)c1 | 77* | 7 | 12 | 0 | -20 | 39 | Full FLuc ctr=51*
CC(C)=CCc1c(O)cc(O)c2c(=O)c3c(CC=C(C)C)c(O)ccc3oc12 | 94* | 16 | 28 | -9 | -29 | 29
COC(=O)c1ccccc1NC1=C/C(=N\S(=O)(=O)c2ccc(C(=O)O)cc2)c2ccccc2C1=O | 90* | 5 | 110* | 19 | -1 | 68* | Full FLuc ctr=3
O=C(N/N=C/C=C/c1ccccc1)c1n[nH]c2c1CCC2 | 63* | 13 | 12 | 36 | -24 | 56* | Full FLuc ctr=95*
C[C@@H]1CN([C@H](C)CO)C(=O)c2cccc(NC(=O)Nc3ccc(C(F)(F)F)cc3)c2O[C@H]1CN(C)S(=O)(=O)c1cccs1 | 57* | 17 | 4 | -2 | -5 | 41* | Full FLuc ctr=73*
